Screens: PubChem, several laboratories
PREPL inhibitor – PREPL enzyme inhibitors, primary screen, biochemical, fluorescence polarization. 0.68% of 320,000 active. inhibition, % at 5.96 µM. AID 2751, 2010. Prolyl endopeptidase-like (Homo sapiens), Q4J6C6. recombinant PREPL, fluorescence polarization activity-based probe; in the data active = inhibition above about 43%
PP5 primary – PP5 phosphatase inhibitors, primary screen, biochemical, fluorescence; Serine/threonine-protein phosphatase 5 (Homo sapiens), P53041; purified PP5c, OMFP substrate fluorescence; inhibition, % at 6.7 µM; 0.18% of 320,000 active;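 active = inhibition above the campaign's mean inhibition across all tested compounds plus 3 SD, cut at about 9.5% in these data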
Rpn11 inh – Rpn11 (PSMD14) deubiquitinase inhibitors, primary screen, biochemical, fluorescence polarization, uHTS | 0.59% of 360,000 active | 26S proteasome non-ATPase regulatory subunit 14 (Homo sapiens), O00487 | inhibition, % at 20 µM | human 26S proteasome, Ub4-pepOG fluorescence polarization; 20S core pre-blocked with epoxomicin;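 active = inhibition at 20 µM, scaled to each plate's controls, above about 33%, limit read from the data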
PP1 counter – PP1-alpha phosphatase inhibitors, primary screen, counter-screen for PP5 inhibitor project, biochemical, fluorescence, OMFP substrate, single point; purified PP1alpha; 0.9% of 320,000 active; Serine/threonine-protein phosphatase PP1-alpha catalytic subunit (Homo sapiens), P62136; inhibition, % at 6.7 µM; AID 2235, 2010;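 active = inhibition above the mean inhibition of all tested compounds plus 3 SD, computed separately for each screening campaign, cut at about 15% in these data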
Target sequence (P62136 whole entry, looked up): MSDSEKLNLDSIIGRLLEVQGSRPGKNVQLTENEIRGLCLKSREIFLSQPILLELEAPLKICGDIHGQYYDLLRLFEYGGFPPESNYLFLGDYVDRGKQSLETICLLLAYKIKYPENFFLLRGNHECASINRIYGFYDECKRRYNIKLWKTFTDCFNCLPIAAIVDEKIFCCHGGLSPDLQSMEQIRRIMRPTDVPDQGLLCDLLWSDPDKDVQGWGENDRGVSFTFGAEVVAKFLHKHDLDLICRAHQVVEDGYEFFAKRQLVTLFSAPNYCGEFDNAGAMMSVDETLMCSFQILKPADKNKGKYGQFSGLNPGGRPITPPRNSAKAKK
NadD block – inhibitors of S. aureus NadD, primary screen, biochemical, colorimetric, uHTS; Nicotinate-nucleotide adenylyltransferase NadD (Staphylococcus aureus N315); purified NadD enzyme, colorimetric absorbance read-out; inhibition, % at 20 µM; 0.78% of 360,000 active; in the data active = inhibition above about 26%
Hits are given with their value; 0 = inactive; - = no result shown. An excerpt weighted towards active compounds, which were near 2.4% of everything screened.

SMILES	PREPL inhibitor	PP5 primary	Rpn11 inh	PP1 counter	NadD block
CC/C(=N\NS(=O)(=O)c1ccc(C)cc1)c1ccco1	0	0	0	0	0
CC1(c2nnnn2-c2ccc3c(c2)OCCO3)CCC(=O)N1C1CCN(Cc2ccccc2)CC1 (centres undefined)	-	-	-	-	0
COc1ccc(NC2=NCC(Cc3ccc(Br)cc3)S2)cc1 (centres undefined)	0	0	0	16	0
O=C(CCCn1nnnc1CN1CCOCC1)N1CCN(c2ccccc2F)CC1	0	0	0	15	0
Cc1ccc(-c2ccc(C(=O)NCc3ccc(Cl)cc3)o2)c2ccccc12	0	0	0	0	27
CCOc1ccc(/C=N/NC(=O)c2cc3c(OC)cccc3[nH]2)cc1	0	0	0	16	0
O=C(Nc1ccccn1)c1cccc(S(=O)(=O)N2CCc3ccccc3C2)c1	0	0	0	0	0
Cc1ccc(/C=N/Nc2nncc(-c3ccccc3)n2)o1	0	0	0	0	0
CC(Sc1nnc(NCc2ccccc2)s1)C(=O)Nc1ccc2c(c1)C(=O)c1ccccc1C2=O (centres undefined)	0	0	0	17	38
O=C(Nc1ccc(-c2nc3ccccc3[nH]2)cc1)c1ccco1	0	0	0	0	0
O=[N+]([O-])/C=C/c1cn(Cc2ccc(Cl)cc2)c2ccccc12	0	0	0	16	0
O=C(CSc1nc2nn(-c3ccccc3)c(=O)c-2c2n1CCCCC2)c1ccc(O)c(O)c1	0	0	0	0	57
Cc1cccc(Cn2cc(/C=C/[N+](=O)[O-])c3ccccc32)c1	0	0	0	17	0
CC(C)C[C@@H](CN1CCCC1CN1C(=S)NC[C@@H]1Cc1ccccc1)N1C[C@H](Cc2ccccc2)N(CC2CCCCC2)C1=S (some centres undefined)	-	-	-	-	0
CCCC1=C/C(=C/c2ccc(-c3ccccc3OC)o2)C(=O)O1	0	0	49	0	40
Cc1cc(C)cc(OCC(=O)Nc2ccc3c(c2)C(=O)c2ccccc2C3=O)c1	0	0	0	0	31
Cc1cc(C)nc(N/C(=N\S(=O)(=O)Cc2ccccc2)Nc2ccccc2Br)n1	0	0	0	0	0
O=C1C=CC(=O)c2c(O)c(N3CCN(CCOCCO)CC3)c(Br)c(O)c21	-	-	0	-	62
O=C(O[C@@H]1OC2COC(=O)c3cc(O)c(O)c(O)c3-c3c(cc(O)c(O)c3O)C(=O)O[C@@H]([C@H]1O)[C@@H]2O)c1cc(O)c(O)c(O)c1	54	0	-	0	0
COc1ccc2[nH]c(O)c(N=NC(=O)c3ccc(NS(=O)(=O)c4cccs4)cc3)c2c1	0	0	0	17	0
CC(/C=C1\SC(=S)N(CCCC(=O)Nc2ccc(C(=O)O)c(O)c2)C1=O)=C\c1ccccc1	0	0	-	17	-
COc1ccc2sc(N(CCN(C)C)C(=O)c3cc(Cl)sc3Cl)nc2c1	0	0	0	0	0
Nc1[nH]n2c(=O)cc(-c3ccccc3)nc2c1N=Nc1ccccc1	0	0	0	0	31
Cc1[nH]n(-c2ccccc2)c(=O)c1/C=N/Nc1nncc(-c2ccccc2)n1	0	0	0	17	0
CCCC(=O)NC(c1cccc([N+](=O)[O-])c1)c1ccc2cccnc2c1O (centres undefined)	-	-	0	-	0
SMILES	PREPL inhibitor	PP5 primary	Rpn11 inh	PP1 counter	NadD block
O=C(Nc1ccc2c(c1)nc1n2CCN(C2CCCCC2)C1)c1ccco1	-	-	0	-	0
COc1cc(C2Nc3cccc4cccc(c34)N2)ccc1O	0	0	0	0	59
O=S(=O)(c1cccs1)N1CCC2(CC1)OCCN2S(=O)(=O)c1ccccc1	0	0	0	0	0
CCN(CC)CCOc1ccc(/C(=C(\Cl)c2ccccc2)c2ccccc2)cc1	0	0	0	18	0
CNC1=C(N(C(C)=O)c2ccc(Br)cc2)C(=O)c2ccccc2C1=O	0	0	0	0	0
C[C@@H]1CN([C@H](C)CO)C(=O)c2cc(Br)cnc2O[C@H]1CN(C)C	-	-	0	-	0
CN(C)c1ccc(C=c2c3ccccc3n3c2c2ccccc2[n+]3C)cc1	-	-	0	-	54
O=C1/C(=C/c2ccc(N3CCOCC3)o2)SC(=Nc2ccccc2)N1CCc1c[nH]c2ccccc12	0	0	-	34	40
COc1ccccc1NC(=O)Cn1cnc2sc(C(=O)Nc3cc(OC)c(OC)c(OC)c3)c(C)c2c1=O	0	0	0	0	0
CC(=O)C1(O)C(C)CC2C3CC(F)C4(O)CC(O)CCC4(C)C3CCC21C (centres undefined)	-	-	0	-	0
CC(=O)NC(Cc1c[nH]c2ccccc12)C(=O)OCC(=O)N1CCN(S(=O)(=O)c2ccc(Cl)cc2)CC1 (centres undefined)	-	-	0	-	0
Cc1cn2c(=O)c(C(=O)N3CCN(c4ccccc4F)CC3)cnc2s1	0	0	0	0	0
COc1ccccc1N=Nc1nc(-c2ccccc2)c(-c2ccccc2)[nH]1	0	0	0	0	0
O=[N+]([O-])c1cc([N+](=O)[O-])c(Oc2cc(Cl)ccc2Cl)cc1NC1CCCCCCC1	0	0	0	0	0
CCOC(=O)C1(C)CCCCCN1C(=O)c1ccc(SC(F)(F)F)cc1 (centres undefined)	-	-	0	-	0
Nc1nc(N)c(Br)c(Nc2ccc(Cl)c(Cl)c2)n1	-	-	0	-	0
COc1cc(C(=O)NS(=O)(=O)c2ccccc2C)ccc1Cc1cn(C)c2ccc(NC(=O)OC3CCCC3)cc12	0	0	-	24	-
COCCNC(=O)C1=C(N)C(C(=O)Nc2ccc(C)c(S(=O)(=O)N3CCCCC3)c2)SC1=Nc1ccc(C)cc1C (centres undefined)	0	0	0	0	50
Cc1ccc(Cl)cc1NC(=O)CSc1sc2c(O)cc(=O)[nH]c2c1C#N	0	0	0	0	0
CC12CCC(c3c(C(=O)O)nn(-c4ccc(F)cc4)c31)C2(C)C (centres undefined)	0	0	0	15	0
Oc1cc(CNC2CCCCC2)c(O)cc1CNC1CCCCC1	-	-	0	-	31
O=C(N=Nc1c(O)[nH]c2ccc(F)cc12)c1ccc(NS(=O)(=O)c2cccs2)cc1	0	0	0	0	39
NS(=O)(=O)c1ccc(N=Nc2c(O)c(C(=O)O)cc3ccccc23)cc1	0	0	0	0	31
